Results filed as inconclusive are left out. More than one record can exist for a structure, and the calls need not agree. Activity calls are given as the source filed them. Rule for the calls, unless noted: active = hit-call score of the fitted dose curve at least 0.9, where 1 is the maximum; inactive = score below 0.9.
Key:
[1] = BSK_4H_Eotaxin3: BioMAP Diversity Plus: 4H Assay for Eotaxin 3 Biomarker Activity (AID 2283000); conditions: primary human endothelial cells (HUVEC); actives raise or lower the signal
Method in brief: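 Readout is Eotaxin-3 (CCL26) level by ELISA in primary human umbilical vein endothelial cells harvested 24 h after chemical exposure; activity fitted in both directions against DMSO control.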

[2] = read-out: Intercellular Adhesion Molecule 1 (ICAM1), ICAM1 (gene 3383); assay: BSK_3C_ICAM1: BioMAP Diversity Plus: 3C Assay for Intercellular Adhesion Molecule 1 (ICAM1) Biomarker Activity (AID 2283003); conditions: primary human endothelial cells (HUVEC); actives raise or lower the signal
Method in brief: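 Using DMSO as baseline, bidirectional curve fitting was applied to ICAM-1 ELISA signals from HUVEC in the 3C system, measured 24 h after compound addition.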

[3] = biological target: human Retinoic Acid Receptor beta (RARb), RARB (gene 5915) (UniProt P10826); assay: ATG_RARb_TRANS: Attagene TRANS-FACTORIAL HepG2 Assay for human Retinoic Acid Receptor beta (AID 2283004; active = hit-call score of the fitted dose curve at least 0.9, where 1 is the maximum)
Method in brief: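 Readout is reporter mRNA induction: RNA reverse-transcribed, PCR-amplified, FAM-labelled, HpaI-cut and resolved by capillary electrophoresis. Transiently transfected HepG2 cells carrying exogenous NR–Gal4 chimeras were dosed for 24 h; activity fitted upward relative to DMSO.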

[4] = BSK_3C_Proliferation: Cell Proliferation Assessment in the BioMAP Diversity Plus: 3C Assay (AID 2283006); conditions: primary human endothelial cells (HUVEC);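 for AC50: potency may reflect either rise or fall in cell number versus DMSO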
Method in brief: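 Measured here: sulforhodamine B (0.1%) staining of TCA-fixed sub-confluent umbilical vein endothelial cultures 48 h post-dosing, absorbance 560 nm. DMSO served as negative control and baseline; both signal gain and loss were modelled.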

[5] = biological target: Peroxisome proliferator-activated receptor gamma (Homo sapiens) (UniProt P37231); assay: ATG_PPARg_TRANS: Attagene TRANS-FACTORIAL HepG2 Assay for human Peroxisome Proliferator-activated Receptor-gamma (PPARg) (AID 2283007; active = hit-call score of the fitted dose curve at least 0.9, where 1 is the maximum)
Method in brief: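 A TRANS-format multiplexed reporter assay measures activity of an exogenous chimeric NR-Gal4 protein in HepG2 cells. After 24 h of chemical exposure, reporter transcripts are amplified, fluorescently labelled and sized by capillary electrophoresis, with gain of signal scored against DMSO.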

[6] = biological target: Nuclear receptor subfamily 1 group I member 2 (Homo sapiens) (UniProt O75469); assay: ATG_PXR_TRANS: Attagene TRANS-FACTORIAL HepG2 Assay for human Pregnane X Receptor (PXR) (AID 2283008; active = hit-call score of the fitted dose curve at least 0.9, where 1 is the maximum)
Method in brief: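 Transient HepG2 transfectants carrying multiplexed reporter transcription units; PXR activity read through a Gal4 chimera. 24 h exposure. RT-PCR/CE fluorescence; upward curve fit referenced to DMSO.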

[7] = biological target: human Retinoic Acid Receptor gamma (RARg), RARG (gene 5916) (UniProt P13631); assay: ATG_RARg_TRANS: Attagene TRANS-FACTORIAL HepG2 Assay for human Retinoic Acid Receptor gamma (RARg) (AID 2283009; active = hit-call score of the fitted dose curve at least 0.9, where 1 is the maximum;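 for AC50: AC50 is for reporter induction above DMSO meaning RARg activation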)
Method in brief: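 Gain-of-signal relative to DMSO is reported from fluorescent capillary electrophoresis of RT-PCR reporter products. These came from HepG2 cells expressing transfected RARg-GAL4 chimeras with UAS reporters, harvested 24 h after dosing.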

[8] = biological target: human RAR-related Orphan Receptor beta (RORb), RORB (gene 6096) (UniProt Q92753); assay: ATG_RORb_TRANS: Attagene TRANS-FACTORIAL HepG2 Assay for human RAR-related Orphan Receptor beta (RORb) (AID 2283010; active = hit-call score of the fitted dose curve at least 0.9, where 1 is the maximum)
Method in brief: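 Multiplexed transcription-factor reporter assay: HepG2 cells transiently carrying NR-Gal4/GAL4-UAS constructs, 24 h treatment, mRNA quantified by RT-PCR plus capillary electrophoresis fluorescence; activity scored as induction over DMSO.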

[9] = read-out: E-selectin (Homo sapiens) (UniProt P16581); assay: BSK_3C_Eselectin: BioMAP Diversity Plus: 3C Assay for Eselectin Biomarker Activity (AID 2283015); conditions: primary human endothelial cells (HUVEC); actives raise or lower the signal
Method in brief: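 HUVEC, 3C stimulation; compound exposure 24 h; E-selectin by ELISA; gain- or loss-of-signal fitted bidirectionally vs DMSO baseline.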

[10] = read-out: Interleukin-1 alpha (IL1a), IL1A (gene 3552); assay: BSK_BE3C_IL1a: BioMAP Diversity Plus: BE3C Assay for Interleukin-1 alpha (IL1a) Biomarker Activity (AID 2283016); conditions: primary human bronchial epithelial cells; actives raise or lower the signal
Method in brief: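 Measured in human lung primary bronchial epithelial cells: IL-1a by ELISA at 24 h after dosing, with bidirectional fitting against DMSO.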

[11] = read-out: Monocyte Chemoattractant Protein-1 (MCP1), CCL2 (gene 6347); assay: BSK_3C_MCP1: BioMAP Diversity Plus: 3C Assay for Monocyte Chemoattractant Protein-1 (MCP1) Biomarker Activity (AID 2283017); conditions: primary human endothelial cells (HUVEC); actives raise or lower the signal
Method in brief: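 HUVEC, 3C system; 24 h chemical exposure; MCP-1 by ELISA; bidirectional curve fit vs DMSO baseline.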

[12] = read-out: Monocyte Chemoattractant Protein-1 (MCP1), CCL2 (gene 6347); assay: BSK_4H_MCP1: BioMAP Diversity Plus: 4H Assay for Monocyte Chemoattractant Protein-1 (MCP1) Biomarker Activity (AID 2283018); conditions: primary human endothelial cells (HUVEC); actives raise or lower the signal
Method in brief: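 Primary human umbilical vein endothelium is exposed to chemical for 24 h before MCP-1 is assayed by ELISA. Concentration-response fitted bidirectionally relative to DMSO.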

[13] = read-out: Human Leukocyte Antigen - DR isotype (HLADR), HLA-DRA (gene 3122); assay: BSK_3C_HLADR: BioMAP Diversity Plus: 3C Assay for Human Leukocyte Antigen - DR isotype (HLADR) Biomarker Activity (AID 2283019); conditions: primary human endothelial cells (HUVEC); actives raise or lower the signal
Method in brief: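 HUVEC, 3C stimulation, 24 h post-dose; HLA-DR by ELISA; bidirectional curve fit vs DMSO baseline; gain or loss of signal scored.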

[14] = read-out: Interleukin-8 (IL8), CXCL8 (gene 3576); assay: BSK_3C_IL8: BioMAP Diversity Plus: 3C Assay for Interleukin-8 (IL8) Biomarker Activity (AID 2283020); conditions: primary human endothelial cells (HUVEC); actives raise or lower the signal
Method in brief: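 Using DMSO-treated wells as the baseline, bidirectional curve fitting was applied to ELISA-measured IL-8 from human umbilical vein endothelial cultures sampled 24 h after compound addition.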

[15] = biological target: human Retinoid X Receptor beta (RXRb), RXRB (gene 6257) (UniProt P28702); assay: ATG_RXRb_TRANS: Attagene TRANS-FACTORIAL HepG2 Assay for human Retinoid X Receptor beta (RXRb) (AID 2283013; active = hit-call score of the fitted dose curve at least 0.9, where 1 is the maximum)
Method in brief: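 After a 24 h incubation with test chemical, transfected HepG2 cells carrying NR-Gal4 fusions and GAL4-UAS reporter transcription units yield RNA whose reporter cDNA is FAM-labelled, HpaI-cut and sized by capillary electrophoresis; increases over DMSO are scored.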

[16] = biological target: human Thyroid Receptor alpha (THRa1), THRA (gene 7067) (UniProt P10827); assay: ATG_THRa1_TRANS: Attagene TRANS-FACTORIAL HepG2 Assay for human Thyroid Receptor alpha (THRa1) (AID 2283014; active = hit-call score of the fitted dose curve at least 0.9, where 1 is the maximum)
Method in brief: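 Transient HepG2 transfection, NR-Gal4 chimera driving GAL4-UAS reporters; 24 h compound exposure; total RNA, oligo(dT) RT, PCR, fluorescent primer extension, capillary electrophoresis. Upward direction vs DMSO control.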

[17] = biological target: human RAR-related Orphan Receptor gamma (RORg), RORC (gene 6097) (UniProt P51449); assay: ATG_RORg_TRANS: Attagene TRANS-FACTORIAL HepG2 Assay for human RAR-related Orphan Receptor gamma (RORg) (AID 2283011; active = hit-call score of the fitted dose curve at least 0.9, where 1 is the maximum)
Method in brief: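 Transient MRTU transfection of HepG2 (TRANS format, exogenous NR-Gal4 chimera). 24 h dosing. Total RNA → oligo(dT) RT → PCR → 6-FAM labelling → HpaI cut → CE. Gain vs DMSO.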

[18] = biological target: Retinoic acid receptor RXR-alpha (Homo sapiens) (UniProt P19793); assay: ATG_RXRa_TRANS: Attagene TRANS-FACTORIAL HepG2 Assay for human Retinoid X Receptor alpha (RXRa) (AID 2283012; active = hit-call score of the fitted dose curve at least 0.9, where 1 is the maximum)
Method in brief: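 Chimeric NR-GAL4 trans-activation in HepG2, 24 h treatment; reporter transcripts quantified by fluorescence on capillary electrophoresis, analysed for upward change from DMSO.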

Measured: AC50

Sequence of Peroxisome proliferator-activated receptor gamma (Homo sapiens) (P37231 whole entry, looked up, the tested form may be a part): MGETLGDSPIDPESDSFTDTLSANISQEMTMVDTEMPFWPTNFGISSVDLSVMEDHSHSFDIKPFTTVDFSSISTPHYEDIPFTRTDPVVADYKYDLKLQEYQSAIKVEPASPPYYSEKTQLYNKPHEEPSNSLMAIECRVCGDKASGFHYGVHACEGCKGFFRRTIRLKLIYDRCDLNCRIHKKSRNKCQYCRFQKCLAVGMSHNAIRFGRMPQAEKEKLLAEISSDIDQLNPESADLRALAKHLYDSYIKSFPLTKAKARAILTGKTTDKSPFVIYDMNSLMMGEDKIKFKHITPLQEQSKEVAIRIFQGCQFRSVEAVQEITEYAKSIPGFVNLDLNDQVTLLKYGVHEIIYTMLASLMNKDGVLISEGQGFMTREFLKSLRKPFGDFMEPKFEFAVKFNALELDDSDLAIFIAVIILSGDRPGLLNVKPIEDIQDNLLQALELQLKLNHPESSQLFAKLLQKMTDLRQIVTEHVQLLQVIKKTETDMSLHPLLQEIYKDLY
Sequence of human RAR-related Orphan Receptor beta (RORb), RORB (gene 6096) (Q92753 whole entry, looked up, the tested form may be a part): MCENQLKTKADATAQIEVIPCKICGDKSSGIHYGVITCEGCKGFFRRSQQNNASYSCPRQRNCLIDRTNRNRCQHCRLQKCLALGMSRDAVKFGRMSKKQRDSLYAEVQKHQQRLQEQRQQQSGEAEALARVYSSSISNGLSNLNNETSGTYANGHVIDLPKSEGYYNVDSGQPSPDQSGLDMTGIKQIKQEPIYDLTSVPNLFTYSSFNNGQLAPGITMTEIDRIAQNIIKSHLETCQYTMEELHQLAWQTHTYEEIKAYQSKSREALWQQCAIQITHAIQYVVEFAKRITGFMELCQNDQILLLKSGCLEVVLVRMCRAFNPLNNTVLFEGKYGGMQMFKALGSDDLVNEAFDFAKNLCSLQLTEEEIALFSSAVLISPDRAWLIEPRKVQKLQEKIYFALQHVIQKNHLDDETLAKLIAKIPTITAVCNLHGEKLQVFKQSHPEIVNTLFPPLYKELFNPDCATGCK
Sequence of E-selectin (Homo sapiens) (P16581 whole entry, looked up): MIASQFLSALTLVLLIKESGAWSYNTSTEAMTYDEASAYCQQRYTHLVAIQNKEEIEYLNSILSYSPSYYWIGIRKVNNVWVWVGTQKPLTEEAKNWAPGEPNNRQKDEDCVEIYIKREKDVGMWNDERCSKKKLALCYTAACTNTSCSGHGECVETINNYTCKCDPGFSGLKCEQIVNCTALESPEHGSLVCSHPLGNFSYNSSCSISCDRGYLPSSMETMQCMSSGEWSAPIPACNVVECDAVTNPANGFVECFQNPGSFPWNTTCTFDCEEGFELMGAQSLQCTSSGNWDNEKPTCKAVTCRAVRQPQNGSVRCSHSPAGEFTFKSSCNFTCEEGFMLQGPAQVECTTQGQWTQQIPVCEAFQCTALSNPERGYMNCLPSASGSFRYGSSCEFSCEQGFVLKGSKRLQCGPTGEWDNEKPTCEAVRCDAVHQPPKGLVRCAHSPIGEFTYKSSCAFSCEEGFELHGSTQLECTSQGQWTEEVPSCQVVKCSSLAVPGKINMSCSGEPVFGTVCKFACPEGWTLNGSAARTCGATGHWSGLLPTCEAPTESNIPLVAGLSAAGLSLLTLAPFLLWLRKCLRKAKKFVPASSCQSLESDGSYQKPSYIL
Sequence of Nuclear receptor subfamily 1 group I member 2 (Homo sapiens) (O75469 whole entry, looked up, the tested form may be a part): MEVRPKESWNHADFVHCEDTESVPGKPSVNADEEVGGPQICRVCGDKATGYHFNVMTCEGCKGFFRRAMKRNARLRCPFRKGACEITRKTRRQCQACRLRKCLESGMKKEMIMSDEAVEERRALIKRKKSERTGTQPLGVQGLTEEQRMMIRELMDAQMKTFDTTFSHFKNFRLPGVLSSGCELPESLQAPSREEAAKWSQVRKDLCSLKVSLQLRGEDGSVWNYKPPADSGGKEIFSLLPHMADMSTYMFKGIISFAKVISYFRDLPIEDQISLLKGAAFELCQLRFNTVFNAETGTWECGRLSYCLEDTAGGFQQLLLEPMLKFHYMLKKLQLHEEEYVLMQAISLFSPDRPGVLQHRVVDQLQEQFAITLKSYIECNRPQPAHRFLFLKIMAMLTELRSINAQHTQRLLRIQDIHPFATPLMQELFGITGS
Sequence of Retinoic acid receptor RXR-alpha (Homo sapiens) (P19793 whole entry, looked up, the tested form may be a part): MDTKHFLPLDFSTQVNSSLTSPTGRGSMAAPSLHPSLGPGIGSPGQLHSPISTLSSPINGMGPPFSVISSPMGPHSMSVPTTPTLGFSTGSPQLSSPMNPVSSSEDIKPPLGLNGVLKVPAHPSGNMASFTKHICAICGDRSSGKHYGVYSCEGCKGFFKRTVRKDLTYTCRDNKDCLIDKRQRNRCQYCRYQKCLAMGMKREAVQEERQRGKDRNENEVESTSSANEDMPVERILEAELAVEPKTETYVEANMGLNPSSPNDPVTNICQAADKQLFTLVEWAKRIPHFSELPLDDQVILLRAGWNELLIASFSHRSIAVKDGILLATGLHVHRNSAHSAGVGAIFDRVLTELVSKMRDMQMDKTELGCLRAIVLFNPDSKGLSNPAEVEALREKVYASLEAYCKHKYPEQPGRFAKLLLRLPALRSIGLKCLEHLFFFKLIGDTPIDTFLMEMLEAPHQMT
Sequence of human Retinoic Acid Receptor gamma (RARg), RARG (gene 5916) (P13631 whole entry, looked up, the tested form may be a part): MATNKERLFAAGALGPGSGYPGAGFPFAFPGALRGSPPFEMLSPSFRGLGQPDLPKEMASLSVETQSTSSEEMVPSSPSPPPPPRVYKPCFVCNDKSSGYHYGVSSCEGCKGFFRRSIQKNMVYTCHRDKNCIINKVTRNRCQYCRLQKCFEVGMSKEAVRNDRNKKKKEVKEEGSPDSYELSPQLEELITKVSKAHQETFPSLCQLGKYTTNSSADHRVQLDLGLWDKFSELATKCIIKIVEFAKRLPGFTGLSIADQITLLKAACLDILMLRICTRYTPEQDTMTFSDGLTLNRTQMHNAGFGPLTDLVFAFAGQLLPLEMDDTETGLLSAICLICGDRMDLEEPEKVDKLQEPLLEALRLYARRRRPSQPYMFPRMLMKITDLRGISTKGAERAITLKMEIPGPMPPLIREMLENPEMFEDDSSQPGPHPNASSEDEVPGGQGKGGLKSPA
Sequence of human Retinoic Acid Receptor beta (RARb), RARB (gene 5915) (P10826 whole entry, looked up, the tested form may be a part): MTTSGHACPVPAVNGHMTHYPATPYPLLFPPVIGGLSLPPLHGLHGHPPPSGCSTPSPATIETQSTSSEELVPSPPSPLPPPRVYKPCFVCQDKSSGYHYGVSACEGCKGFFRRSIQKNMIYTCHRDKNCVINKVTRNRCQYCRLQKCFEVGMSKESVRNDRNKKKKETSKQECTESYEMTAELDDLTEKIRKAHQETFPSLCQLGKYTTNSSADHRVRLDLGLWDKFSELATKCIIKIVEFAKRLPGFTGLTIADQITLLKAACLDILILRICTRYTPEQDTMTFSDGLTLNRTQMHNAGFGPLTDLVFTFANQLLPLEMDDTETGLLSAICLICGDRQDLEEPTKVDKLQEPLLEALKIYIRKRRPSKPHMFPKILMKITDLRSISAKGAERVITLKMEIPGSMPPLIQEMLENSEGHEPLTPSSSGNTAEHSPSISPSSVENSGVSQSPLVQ
Sequence of human Retinoid X Receptor beta (RXRb), RXRB (gene 6257) (P28702 whole entry, looked up, the tested form may be a part): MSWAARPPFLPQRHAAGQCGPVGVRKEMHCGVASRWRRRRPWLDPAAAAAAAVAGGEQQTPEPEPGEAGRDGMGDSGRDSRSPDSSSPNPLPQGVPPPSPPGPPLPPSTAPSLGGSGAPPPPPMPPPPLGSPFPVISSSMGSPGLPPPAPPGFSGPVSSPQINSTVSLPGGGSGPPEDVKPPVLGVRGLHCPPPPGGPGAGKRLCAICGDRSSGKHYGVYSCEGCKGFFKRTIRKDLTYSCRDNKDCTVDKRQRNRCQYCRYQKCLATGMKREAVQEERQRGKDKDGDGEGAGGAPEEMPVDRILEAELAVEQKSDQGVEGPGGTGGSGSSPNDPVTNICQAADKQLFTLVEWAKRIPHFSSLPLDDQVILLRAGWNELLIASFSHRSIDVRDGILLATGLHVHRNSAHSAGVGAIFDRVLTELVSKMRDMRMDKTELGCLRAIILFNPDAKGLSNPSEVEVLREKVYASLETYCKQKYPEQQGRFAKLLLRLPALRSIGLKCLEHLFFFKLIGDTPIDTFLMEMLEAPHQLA
Sequence of human Thyroid Receptor alpha (THRa1), THRA (gene 7067) (P10827 whole entry, looked up, the tested form may be a part): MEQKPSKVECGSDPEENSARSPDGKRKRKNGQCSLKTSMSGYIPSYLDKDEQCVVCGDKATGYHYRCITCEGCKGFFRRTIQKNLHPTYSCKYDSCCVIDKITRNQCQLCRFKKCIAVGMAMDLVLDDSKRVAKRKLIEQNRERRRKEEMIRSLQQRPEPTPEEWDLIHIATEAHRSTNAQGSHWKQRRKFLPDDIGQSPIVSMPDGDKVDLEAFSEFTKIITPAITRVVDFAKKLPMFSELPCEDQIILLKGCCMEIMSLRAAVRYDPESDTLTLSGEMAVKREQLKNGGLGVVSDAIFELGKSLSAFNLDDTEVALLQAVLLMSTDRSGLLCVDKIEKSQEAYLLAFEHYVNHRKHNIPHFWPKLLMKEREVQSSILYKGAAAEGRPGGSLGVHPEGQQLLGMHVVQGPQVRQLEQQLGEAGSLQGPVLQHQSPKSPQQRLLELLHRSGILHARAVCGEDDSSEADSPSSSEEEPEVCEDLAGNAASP
Sequence of human RAR-related Orphan Receptor gamma (RORg), RORC (gene 6097) (P51449 whole entry, looked up, the tested form may be a part): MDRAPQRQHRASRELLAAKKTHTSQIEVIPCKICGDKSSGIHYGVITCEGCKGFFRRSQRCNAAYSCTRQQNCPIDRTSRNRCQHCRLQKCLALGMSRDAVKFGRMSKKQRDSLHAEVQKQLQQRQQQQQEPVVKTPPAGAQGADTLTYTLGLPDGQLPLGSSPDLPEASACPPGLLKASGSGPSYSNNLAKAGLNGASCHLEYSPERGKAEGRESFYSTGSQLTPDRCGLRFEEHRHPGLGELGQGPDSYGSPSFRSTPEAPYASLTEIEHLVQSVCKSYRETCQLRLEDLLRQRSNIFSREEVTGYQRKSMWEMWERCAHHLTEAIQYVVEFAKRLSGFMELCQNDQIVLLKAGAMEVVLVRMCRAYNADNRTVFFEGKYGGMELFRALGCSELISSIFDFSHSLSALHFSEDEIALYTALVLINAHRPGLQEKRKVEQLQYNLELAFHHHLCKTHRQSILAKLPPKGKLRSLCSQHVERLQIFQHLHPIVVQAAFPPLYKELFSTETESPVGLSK

C=C(C)C(=O)OCC(F)(F)C(F)(F)C(F)(F)C(F)(F)C(F)(F)C(F)(F)C(F)(F)F
not listed: [15] | [16] | [17] | [18]
inactive: all other assays above

OCC(F)(F)C(F)(F)C(F)(F)F
not listed: [17] | [18]
inactive: all other assays above

CCN(CC)c1ccc2c(C)cc(=O)oc2c1
active: [4] 30.6 µM | [5] 27.2 µM | [6] 3.63 µM | [13] 31.3 µM
not listed: [3] | [7] | [8] | [15] | [18]
inactive: all other assays above

C=CC(F)(F)C(F)(F)C(F)(F)C(F)(F)C(F)(F)C(F)(F)C(F)(F)C(F)(F)C=C
not listed: [6] | [15] | [16]
inactive: all other assays above

CCCCCCCCCCCCCCCC[N+](C)(C)Cc1ccccc1
active: [1] 6.55 µM | [2] 2.35 µM | [4] 0.604 µM | [5] 60.2 µM | [7] 49.9 µM | [9] 7.67 µM | [10] 8.81 µM | [11] 5 µM | [12] 1.37 µM | [13] 0.977 µM | [14] 7.59 µM
inactive: [3] | [6] | [8] | [17] | [18] | [15] | [16]

Cc1ccc(S(=O)(=O)OCC(F)(F)C(F)(F)C(F)(F)C(F)(F)C(F)(F)C(F)F)cc1
inactive: [1] | [2] | [3] | [4] | [5] | [7] | [8] | [9] | [10] | [11] | [12] | [13] | [14]
active: [4] 30 µM | [6] 2.98 µM | [15] 7.9 µM | [9] 33.4 µM | [10] 44.8 µM

FC(F)(F)C(F)(F)C(F)(F)C(F)(F)C(F)(F)C(F)(F)CCS
not listed: [3] | [7] | [8] | [15]
inactive: all other assays above

— PubChem BioAssay (EPA / NIEHS)
